TDP1 cell CPT = DT40-hTDP1 cell growth loss with CPT. chicken DT40 Tdp1-/-;hTDP1 cells + 20 nM CPT, ATP luminescence, 48 h. Potency, µM (top dose mostly 46.2 µM), for inactives: at the top dose activity change, negative = growth inhibition, actives largely listed as inhibitors. 420,000 tested, 12% active. AID 686979; further: potency means the concentration at half of the fitted maximal effect; nearly all actives have a fitted effect of over 55% in size
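Cell growth measured by CellTiter-Glo luminescence after a minimum 48 h, 37 C compound exposure with 20 nM CPT in Tdp1-knockout DT40 cells stably expressing hTDP1, seeded 400/well; qHTS titration format.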
HT1080NT lethal = kills 2HG-producing HT-1080-NT fibrosarcoma cells. Potency, µM (series often up to 46.1 µM), for the others: top-dose activity, negative = less viability, hits mostly cytotoxic. 360,000 tested, 1.6% active. HT-1080-NT fibrosarcoma viability, CellTiter-Glo ATP luminescence, 48 h;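 further: NT is the 2HG producing partner of a matched IDH1 knockdown line; potency means the concentration at half of the fitted maximal effect; 0% = DMSO-treated cells and -100% = media-only wells without cells; nearly all actives have a fitted effect of over 55% in size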
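Read-out is CellTiter-Glo luminescence after 10 minutes at room temperature, following 48 hours' compound treatment of HT-1080-NT cells (750 cells/well, RPMI, 5% FBS, 37 degrees C).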
TDP1 cell noCPT = qHTS for Inhibitors of human tyrosyl-DNA phosphodiesterase 1 (TDP1): qHTS in cells in absence of CPT | DT40 Tdp1-/- hTDP1 cells, no CPT, ATP luminescence, 48 h | Potency, µM (titrated, usually from 46.2 µM), for inactives: at the highest dose activity change, negative = growth inhibition, most hits filed as inhibitors | 420,000 tested, 15% active; further: potency means the concentration at half of the fitted maximal effect; nearly all actives have a fitted effect of over 55% in size
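Luminescent ATP content (CellTiter-Glo) served as the growth readout. Knockout chicken DT40 cells expressing human TDP1 were exposed to compounds without camptothecin for a minimum 48 hr at 37 °C.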
IL-1B inflam inh = inhibitors of inflammasome signaling (IL-1 beta secretion). THP-1 LPS/ATP IL-1B secretion, AlphaLISA, 16 h; hits give low values. activity change, % at 57.5 µM. 360,000 tested, 4.7% active. AID 743279; in the data active means activity change below about -50%; inconclusive means mostly about -30% to -49%
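THP-1 cells pretreated 1 hr with compounds (up to 57.5 uM final), then stimulated with LPS (250 ng/mL final) plus ATP (1.25 mM final); secreted IL-1B measured by AlphaLISA after 16 hr, decreased signal indicating inhibition.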
HT1080 IDH1KD tx = kills HT-1080 cells with IDH1 knockdown | 360,000 tested, 2% active | Potency, µM (titrated, usually from 46.1 µM), for inactives: top-dose activity, negative = toxicity, hits mostly cytotoxic | HT-1080 IDH1 knockdown viability, ATP luminescence, 48 h;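 further: potency means the concentration at half of the fitted maximal effect; 0% = DMSO wells and -100% = cell-free medium wells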
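In this qHTS, HT-1080 cells depleted of IDH1 are exposed for 48 h at 37 °C to compound titrations. Toxicity is scored from CellTiter-Glo luminescence, with DMSO as full viability and medium alone as none.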
12-LOX inh = ALOX12 (human) lipoxygenase inhibition; AID 1671190; Potency, µM (doses to about 108 µM), for the others: at the highest dose activity change, negative = inhibition, hits mostly inhibitors; 580,000 tested, 1.1% active; purified 12hLO, xylenol orange hydroperoxide absorbance; further: potency means the concentration at half of the fitted maximal effect
Target sequence (P18054 whole entry, looked up): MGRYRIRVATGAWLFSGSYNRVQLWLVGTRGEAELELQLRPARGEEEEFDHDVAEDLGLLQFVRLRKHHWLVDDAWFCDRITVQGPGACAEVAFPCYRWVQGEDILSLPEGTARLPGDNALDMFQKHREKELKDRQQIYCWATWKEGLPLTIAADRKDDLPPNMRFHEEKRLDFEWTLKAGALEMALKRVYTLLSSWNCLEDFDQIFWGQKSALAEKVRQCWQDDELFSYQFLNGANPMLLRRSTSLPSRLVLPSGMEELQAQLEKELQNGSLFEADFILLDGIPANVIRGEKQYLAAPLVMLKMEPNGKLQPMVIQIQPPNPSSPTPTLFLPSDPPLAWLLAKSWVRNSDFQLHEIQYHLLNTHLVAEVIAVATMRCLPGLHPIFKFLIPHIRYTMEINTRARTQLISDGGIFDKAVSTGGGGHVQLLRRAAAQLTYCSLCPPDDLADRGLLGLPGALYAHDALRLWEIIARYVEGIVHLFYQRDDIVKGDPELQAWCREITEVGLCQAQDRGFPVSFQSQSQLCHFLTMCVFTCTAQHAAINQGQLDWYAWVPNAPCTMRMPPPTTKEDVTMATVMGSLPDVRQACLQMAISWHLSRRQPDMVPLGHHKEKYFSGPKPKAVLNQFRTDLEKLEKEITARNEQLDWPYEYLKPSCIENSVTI
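Purified human 12hLO at 150 nM in 25 mM Hepes, 0.01% Triton X-100, pH 7.0, preincubated 15 min at room temperature with compound. Reaction started with 40 uM arachidonic acid, 30 min at room temperature. Hydroperoxide measured by Fe-xylenol orange, 573/405 nm absorbance ratio.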
Numbers without * were called inactive; i = inactive; ? = inconclusive; . = not tested or not shown; ! = a repeat was not active; [ ] = another dose, or the depositor's remark. The full list was thinned out, with hits kept by preference. Unless noted, the call rests on the fitted dose curve; in most records, active means well fitted curve in the direction sought with a large enough effect; inconclusive means small, poorly fitted or top-dose-only effect, or another doubt; inactive means no such curve, though single readings can be large; an effect the other way counts as inactive or inconclusive. Unless noted, on the % scale 0 is the no-effect control and ±100 the full control effect.

SMILES	TDP1 cell CPT	HT1080NT lethal	TDP1 cell noCPT	IL-1B inflam inh	HT1080 IDH1KD tx	12-LOX inh
COc1ccc(C(=O)Oc2ccc(-c3ccccc3)cc2)cc1	.	.	.	.	.	-5%
COc1cc(C)c(Sc2cnc(NC(=O)c3ccc(CNC(C)C(C)C)cc3)s2)cc1C(=O)N1CCN(C(C)=O)CC1 (stereo unspecified)	.	.	.	.	.	3%[57.4 µM]
CCn1cc(C(=O)NCc2ccc3c(c2)OCO3)c(=O)c2cc(F)c(N3CCN(C(=O)c4ccco4)CC3)cc21	12µM*	18µM*	10µM*	-59*	18µM*	?
Cc1ccc(C2NC(=O)c3n[nH]c(C(C)C)c32)cc1 (stereo unspecified)	.	.	.	.	.	11%
COc1ccc(-n2ncc(C(=O)NCCCN3CCCCC3)c2C2CCN(C(=O)OC(C)(C)C)CC2)cc1	18µM*	.	18µM*	.	.	-17%
CCC(C)Sc1ccc(-c2nc3ccccn3c2NCc2ccccc2)cc1OC (stereo unspecified)	?	?	?	-74*	?	.
NC(=O)c1csc(-c2ccncc2)n1	-4%	1%	-20%	9	-3%	0%
CC1=C(C(=O)N2CCOCC2)CC(CC(=O)NCCN2CCOCC2)C(=O)N1Cc1ccc(C(C)(C)C)cc1 (stereo unspecified)	4%	12%	-16%	1	2%	?
Cc1n(CC(O)COC2CCCCC2)c2ccccc2[n+]1C (stereo unspecified)	?	10%	13µM*	11	1%	236%
CCOC(=O)[C@]12CCC=C1N(CCC1=CCCCC1)C(=O)[C@H](CC(=O)N1CCC(c3ccccc3)CC1)C2	?	?	18µM*	-3	?	?
CCOC(=O)Cc1c(C)nc2cc(-c3ccc(Cl)cc3)[nH]n2c1=O	-22%	12%	-22%	9	7%	3%
CCN(CC)C(CNC(=O)C1CC2CCC1C2)c1ccsc1 (stereo unspecified)	.	.	.	.	.	-11%
CCN1CCN(c2ccc(S(=O)(=O)N3CCCCC3)cc2NC(=O)C(C)Oc2ccc(F)cc2)CC1 (stereo unspecified)	18µM*	2%	18µM*	?	11%	45µM*
NC(=O)C1CCN(C(=O)CCc2nc3sc4c(c3c(=O)[nH]2)CCCC4)CC1	-1%	3%	-2%	15	0%	18µM*!
COC(=O)c1ccc(/C=C/C(=O)c2ccc(OC)c(OC)c2)cc1	?	?	?	-59*	?	.
CC(OC(=O)C1CC2CCCC(C1)C2=O)C(=O)c1ccc(C(C)(C)C)cc1 (stereo unspecified)	.	.	.	.	.	-2%
CCC1CCCN(C(=O)Cn2cnc3c2c(=O)n(C)c(=O)n3C)C1 (stereo unspecified)	.	.	.	.	.	-30%
O=C(C1CCCN(S(=O)(=O)c2ccc(F)cc2)C1)N1CCCCCC1 (stereo unspecified)	12µM*	5%	8.2µM*	11	-6%	12%
Cc1ccc(CN2CCC(N3CC4CCCN4C3=O)CC2)cc1 (stereo unspecified)	.	.	.	.	.	1%[176 µM]
CCSc1nc2sc3c(c2c(=O)n1C1CCCCC1)CCN(C)C3	16µM*	-7%	15µM*	-25	-19%	?
C=C1CCN([C@@H](CC(C)C)C(=O)NCc2ccc(Cl)cc2)S(=O)(=O)c2ccccc21	?	-1%	?	31	-3%	-13%
O=c1c(N2CCN(Cc3ccccc3)CC2)csc2ccc(F)cc12	.	.	.	.	.	-30%
O=C(/C=C/c1ccc(S(=O)(=O)N2CCOCC2)cc1)NC(=S)NCCCn1ccnc1	?	-19%	?	-75*	?	6%
Cc1ccc(CN2CCSc3ccc(C(=O)NCCCN4CCOCC4)cc32)cc1	21µM*	-12%	?	-51*	?	?
CCCOc1ccc(C2Nc3cccc4cccc(c34)N2)cc1	21µM*	0%	6.5µM*	34	-9%	?
SMILES	TDP1 cell CPT	HT1080NT lethal	TDP1 cell noCPT	IL-1B inflam inh	HT1080 IDH1KD tx	12-LOX inh
CC(=O)C1=C(O)C(=O)N(Cc2ccccc2)C1c1ccc(Br)cc1 (stereo unspecified)	25%	-2%	-21%	22	-3%	11µM*
COc1ccc(/C=N/NC(=O)c2nc(-c3ccccc3)n(-c3ccccc3)n2)c(O)c1	?	?	16µM*	57	?	7%
CN(C)CCNC(=O)c1csc(Nc2cccc3ccccc23)n1	-50%	?	?	-61*	?	11%
NC(=O)CSc1nc2ccc(NC(=O)COc3ccccc3)cc2s1	?	.	23µM*	.	.	-13%
CC(=O)Nc1ccc(SCC(=O)c2cc(C)n(-c3ccccc3F)c2C)cc1	?	-9%	?	-9	-10%	-14%
COC(=O)/C(C(C)=O)=C(\C=C\N(C)C)N(C)C	2%	9%	2%	20	7%	-8%[57.4 µM]
NC(=O)c1cc(Br)cc2c3c([nH]c12)CCCC3	18µM*	?	23µM*	-81*	?	?
COc1ccc(/C=C2\SC(=S)N(CCCC(=O)N3CCOCC3)C2=O)cc1	?	-6%	?	-10	-15%	45µM*
COCCNc1nc2cc(-c3ccc(C)cc3)sc2c(=O)n1C	?	5%	?	12	20%	-11%
O=S(=O)(NCc1ccccc1S(=O)(=O)N1CCCCC1)c1ccc2c(c1)CCCC2	.	.	.	.	.	-24%
Cc1ncc2c(c1CNC(=O)c1ccccc1F)CCN(C(=O)Cc1ccc3c(c1)OCO3)C2	.	.	.	.	.	8%
COc1ccc(-c2c3c(=O)n(C)c(=O)n(C)c3c3n2-c2ccccc2NC3c2ccc(O)cc2O)cc1 (stereo unspecified)	16µM*	.	16µM*	.	.	-20%
Cc1ccc(-c2csc(Nc3ccc(O)c(C(=O)O)c3)n2)cc1	.	.	.	.	.	35µM*
COc1ccc2cc(C(=O)Nc3ccc(S(N)(=O)=O)cc3)sc(=O)c2c1OC	6%	-17%	?	?	1%	-16%
O=C1C2C3C=CC(CNS(=O)(=O)c4ccccc4)(O3)C2C(=O)N1c1ccc(Cl)cc1 (stereo unspecified)	26µM*	2%	?	6	-10%	-22%
COc1ccc(C(=O)NC(=S)NNC(=O)c2cccc(C)c2)cc1	26µM*	-22%	23µM*	40	?	?
CCCCc1ccc(NC(=O)c2ccc(NS(C)(=O)=O)cc2)cc1	?	16%	?	-6	3%	-3%
CN(C)c1ccc(CNC(=O)C2CCN(c3nc4ccccc4[nH]3)CC2)cc1	?	.	?	.	.	-21%
